# ± gives the standard deviation of the averaged measurements.
# Key:
# Assay in all cases: cell viability (% of vehicle); higher = less cytotoxic
# Conditions in all cases: 10 µM; 72 h
# HCI01 = tested on: HCI01 (cells of a triple-negative basal-like breast cancer xenograft)
# HCI03 = tested on: HCI03 (cells of an ER-positive luminal breast cancer xenograft)
# HCI09 = tested on: HCI09 (cells of a triple-negative luminal androgen receptor type breast cancer xenograft)
# HCI11 = tested on: HCI11 (cells of an ER-positive luminal breast cancer xenograft)
# HCI13 = tested on: HCI13 (cells of an ER-positive luminal breast cancer xenograft)
# HCI16 = tested on: HCI16 (cells of a triple-negative basal-like breast cancer xenograft)
# UCD52 = tested on: UCD52 (cells of a triple-negative basal-like breast cancer xenograft)
# WHIM2 = tested on: WHIM2 (cells of a triple-negative basal-like breast cancer xenograft)
# WHIM30 = tested on: WHIM30 (cells of a triple-negative basal-like breast cancer xenograft)
# 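Note: PDX cells carrying CMV promoter-driven luciferase, viability read as total photon flux per second by IVIS imaging following D-luciferin, vehicle control 0.1% DMSO.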
SMILES,cell viability (HCI01),cell viability (HCI03),cell viability (HCI09),cell viability (HCI11),cell viability (HCI13),cell viability (HCI16),cell viability (UCD52),cell viability (WHIM2),cell viability (WHIM30)
C=CCNC(N)=S [Allylthiourea],96.4 ± 7.7,118,94.1 ± 19,97.4,64.8 ± 14,107,129 ± 35,108 ± 35,130 ± 8
S=P(N1CC1)(N1CC1)N1CC1,109 ± 26,143,104 ± 1.4,103,111.3 ± 0.35,120,96.8 ± 5.2,83.8 ± 23,119 ± 11
Cl.O=C(O)C=Cc1ccc(Cn2ccnc2)cc1 [Ozagrel HCl],72.6 ± 40,135,100 ± 10,99.5,126 ± 10,122,87.7 ± 1.4,93.3 ± 30,140 ± 2.3
CCN(CC)CCOC(=O)c1ccc(N)cc1 [Procaine],99.4 ± 4.1,122,105 ± 23,87,96.765 ± 0.018,102,88.1 ± 3.5,97.3 ± 23,95.2 ± 24
CCC1(O)CC2CN(CCc3c([nH]c4ccccc34)C(C(=O)OC)(c3cc4c(cc3OC)N(C)C3C(O)(C(=O)OC)C(OC(C)=O)C5(CC)C=CCN6CCC43C65)C2)C1.O=S(=O)(O)O (stereo not given) [Vinblastine sulfate],127 ± 23,88.5,61 ± 26,102,40.1 ± 2.1,144,80.3 ± 1.4,76.8 ± 13,102 ± 19
CCN(Cc1ccncc1)C(=O)C(CO)c1ccccc1 (stereo not given) [Tropicamide],112 ± 15,136,106 ± 11,101,136 ± 23,110,74.6 ± 14,91.4 ± 14,98.61 ± 0.95
CCCNC(=O)NS(=O)(=O)c1ccc(Cl)cc1 [Chlorpropamide],121 ± 28,113,73.9 ± 18,82.9,81.8 ± 25,105,92.5 ± 5.9,99.5 ± 14,104 ± 4.6
CN(C)CCC(c1ccc(Br)cc1)c1ccccn1.O=C(O)C=CC(=O)O (stereo not given) [Brompheniramine hydrogen maleate],119 ± 19,117,103 ± 1.9,99.5,142 ± 4.6,118,74.9 ± 2.3,97.9 ± 3.3,113.4 ± 1.1
CC1(C)SC2C(NC(=O)C(N)c3ccc(O)cc3)C(=O)N2C1C(=O)O (stereo not given) [Amoxicillin],123 ± 28,112,103 ± 4.6,112,141 ± 17,120,84.9 ± 12,138 ± 44,102 ± 10
CS(=O)(=O)OCCCCOS(C)(=O)=O [Busulfan],99.951 ± 0.028,115,117 ± 7.2,105,109 ± 4.9,108,81.4 ± 3.8,97.6 ± 4,143 ± 10
COCCCOc1ccnc(C[S+]([O-])c2nc3ccccc3[nH]2)c1C (stereo not given) [Rabeprazole],156 ± 40,159,116 ± 3.5,123,152 ± 1.6,161,128 ± 27,131 ± 15,138 ± 8.2
CN(C)C(CCOc1cccc2ccccc12)c1ccccc1.Cl (stereo not given) [Dapoxetine HCl],87.4 ± 15,79.4,96.9 ± 11,74.2,95.1 ± 13,70,47.9 ± 5.3,65.2 ± 12,98.4 ± 1.4
CC(OC1OCCN(Cc2nc(=O)n(P(=O)(O)O)[nH]2)C1c1ccc(F)cc1)c1cc(C(F)(F)F)cc(C(F)(F)F)c1.CNCC(O)C(O)C(O)C(O)CO.CNCC(O)C(O)C(O)C(O)CO (stereo not given) [Fosaprepitant dimeglumine salt],67.4 ± 51,103,52.4 ± 27,85.1,76.2 ± 6.3,91.7,57.2 ± 7.3,79.7 ± 44,109 ± 2.4
Cn1c(=O)c2c(ncn2CC2OCCO2)n(C)c1=O [Doxofylline],110 ± 27,117,95.6 ± 12,100,82.8 ± 4.8,105,96.4 ± 3.6,102 ± 11,100 ± 9
O=c1nc[nH]c2c1ncn2C1CCC(CO)O1 (stereo not given) [Didanosine],105.3 ± 0.26,139,95.4 ± 7,118,99.18 ± 0.8,90.8,96.8 ± 9.7,98.5 ± 22,90.6 ± 1.1
O=C(CCc1ccc(O)cc1)c1c(O)cc(O)cc1OC1OC(CO)C(O)C(O)C1O (stereo not given) [Phloridzin],104 ± 31,123,98.1 ± 10,97.7,106 ± 6.1,115,105 ± 4.7,96.2 ± 9.1,97.2 ± 7.4
NCC1OC(OC2C(CO)OC(OC3C(O)C(N)CC(N)C3OC3OC(CO)C(O)C(O)C3N)C2O)C(N)C(O)C1O.O=S(=O)(O)O (stereo not given) [Paromomycin Sulfate],125 ± 32,133,88.3 ± 10,95,86.8 ± 14,129,91.82 ± 0.62,131 ± 48,111 ± 8
COc1cc2nc(N3CCN(C(=O)c4ccco4)CC3)nc(N)c2cc1OC.Cl [Prazosin HCl],152 ± 2.9,129,36.9 ± 1.6,131,108 ± 16,156,140 ± 7.2,52.5 ± 4.7,114 ± 1.7
C=C[C@]1(C)C[C@@H](OC(=O)CSC2C[C@H]3CC[C@@H](C2)N3C)[C@]2(C)[C@H](C)CC[C@]3(CCC(=O)[C@H]32)[C@@H](C)[C@@H]1O (stereo not given in full) [Retapamulin],73.5 ± 21,113,83.2 ± 3.2,93.3,111 ± 10,109,81.8 ± 4.8,80.3 ± 5.3,146 ± 15
C=C1CCC(O)CC1=CC=C1CCCC2(C)C1CCC2C(C)C=CC(C)C(C)C (stereo not given) [Vitamin D2 (Ergocalciferol)],118 ± 26,101,61.9 ± 14,95.2,58.8 ± 16,77.9,65.5 ± 2.4,40.7 ± 13,89.1 ± 10

# From the supplement of paper PMC6992640
